Laboratory results taken from ChEMBL document CHEMBL3988442, “University of Dundee, Small-Polar-MMV Screening Library” (2021).
For some assays here: Measured potencies and affinities stand elsewhere.

Key:
Parameters in all cases: scale not given: direction of the effect not stated beside the values
[1] = molecular target: Protein translocase subunit SecA (Escherichia coli (strain K12)) (UniProt P10408); assay: Assay to Identify E. coli SecA ATPase Inhibitors; type: functional; conditions: 30 µM
Sequence of Protein translocase subunit SecA (Escherichia coli (strain K12)) (P10408 whole entry): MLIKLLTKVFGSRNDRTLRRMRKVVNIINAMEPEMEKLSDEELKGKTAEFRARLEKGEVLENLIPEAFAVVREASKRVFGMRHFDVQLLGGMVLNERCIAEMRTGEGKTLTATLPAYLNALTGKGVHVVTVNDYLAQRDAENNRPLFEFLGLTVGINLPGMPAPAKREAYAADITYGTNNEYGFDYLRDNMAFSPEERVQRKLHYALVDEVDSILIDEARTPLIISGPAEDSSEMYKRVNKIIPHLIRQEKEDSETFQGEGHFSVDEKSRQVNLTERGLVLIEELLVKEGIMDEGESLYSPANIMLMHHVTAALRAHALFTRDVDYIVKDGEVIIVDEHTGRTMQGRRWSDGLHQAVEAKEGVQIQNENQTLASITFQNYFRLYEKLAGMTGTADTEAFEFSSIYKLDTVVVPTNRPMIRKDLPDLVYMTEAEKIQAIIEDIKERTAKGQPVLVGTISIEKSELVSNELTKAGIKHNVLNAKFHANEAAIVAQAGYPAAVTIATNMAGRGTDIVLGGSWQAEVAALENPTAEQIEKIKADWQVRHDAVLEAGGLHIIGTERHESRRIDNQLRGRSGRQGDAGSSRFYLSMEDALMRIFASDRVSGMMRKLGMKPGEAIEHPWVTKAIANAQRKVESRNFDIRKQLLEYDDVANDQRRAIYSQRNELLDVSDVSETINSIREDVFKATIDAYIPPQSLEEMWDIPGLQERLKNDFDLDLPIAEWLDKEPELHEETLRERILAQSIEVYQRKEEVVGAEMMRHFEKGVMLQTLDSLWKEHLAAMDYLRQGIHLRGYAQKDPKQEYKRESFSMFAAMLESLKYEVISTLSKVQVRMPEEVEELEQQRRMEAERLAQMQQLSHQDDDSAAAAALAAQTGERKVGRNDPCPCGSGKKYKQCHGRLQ

[2] = molecular target: T1, Ubiquitin-activating enzyme e1, putative (Leishmania donovani (strain BPK282A1)) (UniProt E9BSI1); assay: Leishmania donovani Ubiquitin Activating Enzyme (LdE1); type: functional; conditions: 30 µM
T1 sequence (whole entry): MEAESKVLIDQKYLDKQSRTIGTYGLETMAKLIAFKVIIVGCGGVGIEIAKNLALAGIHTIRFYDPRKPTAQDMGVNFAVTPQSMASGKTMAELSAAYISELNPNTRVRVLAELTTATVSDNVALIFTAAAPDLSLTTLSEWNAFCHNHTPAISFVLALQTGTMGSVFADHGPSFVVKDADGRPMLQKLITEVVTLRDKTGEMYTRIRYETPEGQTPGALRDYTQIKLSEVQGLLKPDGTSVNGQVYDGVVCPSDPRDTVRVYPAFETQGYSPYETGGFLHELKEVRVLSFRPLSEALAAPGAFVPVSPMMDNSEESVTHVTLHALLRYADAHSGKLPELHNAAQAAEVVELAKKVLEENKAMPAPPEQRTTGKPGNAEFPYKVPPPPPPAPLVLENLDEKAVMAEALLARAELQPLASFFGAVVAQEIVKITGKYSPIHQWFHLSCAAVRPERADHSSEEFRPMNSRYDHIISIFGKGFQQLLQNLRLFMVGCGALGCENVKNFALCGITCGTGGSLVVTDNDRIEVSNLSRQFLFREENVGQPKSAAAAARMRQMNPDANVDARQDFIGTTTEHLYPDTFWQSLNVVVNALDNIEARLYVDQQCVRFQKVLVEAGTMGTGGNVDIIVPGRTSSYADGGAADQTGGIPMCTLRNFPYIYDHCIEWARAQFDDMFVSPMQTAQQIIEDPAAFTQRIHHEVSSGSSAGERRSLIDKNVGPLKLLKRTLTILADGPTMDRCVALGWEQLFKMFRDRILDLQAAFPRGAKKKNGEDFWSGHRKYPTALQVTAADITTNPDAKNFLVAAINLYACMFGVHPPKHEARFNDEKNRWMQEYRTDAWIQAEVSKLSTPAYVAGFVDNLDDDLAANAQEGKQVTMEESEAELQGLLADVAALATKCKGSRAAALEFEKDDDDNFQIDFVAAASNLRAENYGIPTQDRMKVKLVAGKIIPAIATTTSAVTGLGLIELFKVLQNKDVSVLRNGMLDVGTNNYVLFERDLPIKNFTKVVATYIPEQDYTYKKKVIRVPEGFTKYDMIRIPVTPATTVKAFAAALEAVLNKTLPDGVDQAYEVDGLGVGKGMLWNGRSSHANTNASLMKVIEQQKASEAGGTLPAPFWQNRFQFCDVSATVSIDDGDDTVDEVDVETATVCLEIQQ

[3] = molecular target: Sialic acid-binding Ig-like lectin 9 (Homo sapiens) (UniProt Q9Y336); assay: Hs-Siglec9 ALPHAscreen SOP 20170721; conditions: 10 µM
Sequence of Sialic acid-binding Ig-like lectin 9 (Homo sapiens) (Q9Y336 whole entry): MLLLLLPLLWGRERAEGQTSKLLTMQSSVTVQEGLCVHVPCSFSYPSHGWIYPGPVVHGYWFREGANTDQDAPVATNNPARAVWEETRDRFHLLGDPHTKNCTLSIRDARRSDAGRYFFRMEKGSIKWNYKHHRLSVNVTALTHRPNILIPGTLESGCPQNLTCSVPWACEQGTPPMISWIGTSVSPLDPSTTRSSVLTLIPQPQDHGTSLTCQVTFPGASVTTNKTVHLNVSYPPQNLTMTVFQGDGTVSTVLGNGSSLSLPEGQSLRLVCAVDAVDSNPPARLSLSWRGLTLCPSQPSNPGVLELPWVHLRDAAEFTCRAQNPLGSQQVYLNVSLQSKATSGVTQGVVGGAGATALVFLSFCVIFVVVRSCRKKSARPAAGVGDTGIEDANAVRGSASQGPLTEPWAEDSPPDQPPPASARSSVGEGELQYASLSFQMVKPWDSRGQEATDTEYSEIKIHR

Trypanosoma cruzi = assay: Trypanosoma cruzi phosphomannomutase and mannose-1-phosphate guanylyltransferase assay; type: functional; conditions: 10 µM
[4] = molecular target: T2, Arginase-2, mitochondrial (Homo sapiens) (UniProt P78540); assay: in vitro enzyme assay to detect the production of urea directly proportional to the activity of Arginase II; type: functional; conditions: 33.3 µM; note: in the data most compounds retested in dose-response had high values
T2 sequence (whole entry): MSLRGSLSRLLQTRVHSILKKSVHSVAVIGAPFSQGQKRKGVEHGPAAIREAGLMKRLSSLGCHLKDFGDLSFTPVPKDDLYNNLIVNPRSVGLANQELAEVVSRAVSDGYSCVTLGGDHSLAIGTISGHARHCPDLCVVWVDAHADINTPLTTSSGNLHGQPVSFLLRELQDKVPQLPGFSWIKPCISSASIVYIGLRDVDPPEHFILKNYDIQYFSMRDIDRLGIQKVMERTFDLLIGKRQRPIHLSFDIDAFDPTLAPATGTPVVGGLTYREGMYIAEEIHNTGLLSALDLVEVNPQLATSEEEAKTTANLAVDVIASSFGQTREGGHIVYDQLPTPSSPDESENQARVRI

[5] = molecular target: T3, Proteasome subunit beta (Trypanosoma cruzi) (UniProt O96673); assay: Trypanosoma cruzi proteasome chymotrypsin-like activity (TcProtChymo) assay.; note: in the data most compounds retested in dose-response had high values; type: functional; conditions: 9.37 µM
T3 sequence (whole entry): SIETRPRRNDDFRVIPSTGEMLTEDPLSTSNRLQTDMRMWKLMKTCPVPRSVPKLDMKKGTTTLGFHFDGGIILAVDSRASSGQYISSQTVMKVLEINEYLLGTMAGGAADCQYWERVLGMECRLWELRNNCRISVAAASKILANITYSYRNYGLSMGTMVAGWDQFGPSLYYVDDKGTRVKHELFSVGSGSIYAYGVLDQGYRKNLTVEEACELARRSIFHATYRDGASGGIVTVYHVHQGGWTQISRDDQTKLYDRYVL

Homo sapiens = species on record: Homo sapiens; assay: To identify inhibition of the IFN signalling (Jak-Stat) pathway via expression of an eGFP reporter gene under the control of an IFN-stimulated response element (ISRE) containing MxA promoter.; type: functional; conditions: 30 µM
[6] = molecular target: T4, Tyrosyl-tRNA synthetase, putative (Trypanosoma cruzi (strain CL Brener)) (UniProt Q4DSP6); assay: Trypanosoma cruzi tyrosyl tRNA synthetase (TcYRS) _High Tyrosine SOP; type: functional; conditions: 30 µM; note: in the data most compounds retested in dose-response had high values
T4 sequence (whole entry): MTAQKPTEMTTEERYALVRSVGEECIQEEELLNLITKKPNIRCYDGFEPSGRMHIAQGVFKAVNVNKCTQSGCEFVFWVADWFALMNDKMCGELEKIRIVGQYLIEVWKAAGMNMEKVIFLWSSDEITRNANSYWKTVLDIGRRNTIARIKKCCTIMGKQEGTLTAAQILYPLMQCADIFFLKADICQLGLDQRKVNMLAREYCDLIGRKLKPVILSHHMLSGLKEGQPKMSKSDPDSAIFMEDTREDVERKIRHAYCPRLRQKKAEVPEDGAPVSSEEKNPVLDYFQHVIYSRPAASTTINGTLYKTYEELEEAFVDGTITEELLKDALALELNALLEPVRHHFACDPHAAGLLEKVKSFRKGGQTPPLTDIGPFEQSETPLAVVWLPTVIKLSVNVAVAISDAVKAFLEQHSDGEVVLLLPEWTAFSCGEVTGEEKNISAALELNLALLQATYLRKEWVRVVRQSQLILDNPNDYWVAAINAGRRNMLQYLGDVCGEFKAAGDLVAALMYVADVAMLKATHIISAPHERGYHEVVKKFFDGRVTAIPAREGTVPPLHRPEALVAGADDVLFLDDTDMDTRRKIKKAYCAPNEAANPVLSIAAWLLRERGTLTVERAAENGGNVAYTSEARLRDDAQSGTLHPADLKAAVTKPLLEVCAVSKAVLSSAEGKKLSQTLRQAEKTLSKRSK

[7] = molecular target: T4, Tyrosyl-tRNA synthetase, putative (Trypanosoma cruzi (strain CL Brener)); assay: Trypanosoma cruzi tyrosyl tRNA synthetase (TcYRS) SOP; type: functional; conditions: 30 µM
[8] = molecular target: Chromo domain-containing protein 1 (Saccharomyces cerevisiae (strain ATCC 204508 / S288c) (Baker's yeast)) (UniProt P32657); assay: ScCHD-1 Enzyme Inhibition Assay; type: functional; conditions: 30 µM; note: in the data most compounds retested in dose-response had high values
Sequence of Chromo domain-containing protein 1 (Saccharomyces cerevisiae (strain ATCC 204508 / S288c) (Baker's yeast)) (P32657 whole entry, the tested form may be a part): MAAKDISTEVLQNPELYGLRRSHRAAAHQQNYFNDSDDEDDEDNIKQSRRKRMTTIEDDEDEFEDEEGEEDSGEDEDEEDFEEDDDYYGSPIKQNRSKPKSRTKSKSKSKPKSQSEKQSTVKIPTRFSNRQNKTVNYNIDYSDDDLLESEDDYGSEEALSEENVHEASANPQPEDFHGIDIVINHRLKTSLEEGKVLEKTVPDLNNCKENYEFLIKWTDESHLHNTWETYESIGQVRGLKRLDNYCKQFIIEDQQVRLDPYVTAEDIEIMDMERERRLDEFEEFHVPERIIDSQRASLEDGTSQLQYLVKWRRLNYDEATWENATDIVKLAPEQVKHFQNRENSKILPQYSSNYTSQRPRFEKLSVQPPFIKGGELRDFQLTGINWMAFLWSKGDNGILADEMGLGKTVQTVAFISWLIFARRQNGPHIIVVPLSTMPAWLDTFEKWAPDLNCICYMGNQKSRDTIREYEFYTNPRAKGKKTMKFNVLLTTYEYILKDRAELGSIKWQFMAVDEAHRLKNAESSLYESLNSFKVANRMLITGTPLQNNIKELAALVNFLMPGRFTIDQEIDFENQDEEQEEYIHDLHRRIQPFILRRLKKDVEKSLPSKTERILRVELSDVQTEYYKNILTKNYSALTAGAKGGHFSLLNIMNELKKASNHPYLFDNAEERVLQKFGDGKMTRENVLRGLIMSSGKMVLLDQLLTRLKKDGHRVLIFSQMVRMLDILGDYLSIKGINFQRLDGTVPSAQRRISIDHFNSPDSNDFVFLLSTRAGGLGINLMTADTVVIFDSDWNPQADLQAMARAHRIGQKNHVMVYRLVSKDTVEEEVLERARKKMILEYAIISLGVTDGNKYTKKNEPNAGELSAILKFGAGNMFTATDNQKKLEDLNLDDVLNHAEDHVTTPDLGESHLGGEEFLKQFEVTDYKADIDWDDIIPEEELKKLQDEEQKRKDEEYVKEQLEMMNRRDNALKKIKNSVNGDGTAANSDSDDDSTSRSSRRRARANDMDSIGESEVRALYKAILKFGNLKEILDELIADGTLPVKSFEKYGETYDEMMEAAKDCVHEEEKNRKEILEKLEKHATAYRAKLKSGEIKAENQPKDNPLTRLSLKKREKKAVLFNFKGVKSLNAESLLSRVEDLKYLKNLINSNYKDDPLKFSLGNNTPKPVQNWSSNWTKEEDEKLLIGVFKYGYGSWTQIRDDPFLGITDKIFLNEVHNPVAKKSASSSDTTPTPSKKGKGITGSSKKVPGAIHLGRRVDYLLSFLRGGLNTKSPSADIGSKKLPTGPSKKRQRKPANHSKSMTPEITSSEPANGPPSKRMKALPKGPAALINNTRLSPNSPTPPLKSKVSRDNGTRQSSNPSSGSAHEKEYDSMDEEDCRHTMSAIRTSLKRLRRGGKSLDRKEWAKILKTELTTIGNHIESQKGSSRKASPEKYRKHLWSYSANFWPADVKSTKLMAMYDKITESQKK

SMILES | Percent Effect [1] [%] | Percent Effect [2] [%] | Percent Effect [3] [%] | Percent Effect (Trypanosoma cruzi) [%] | Percent Effect [4] [%] | Percent Effect [5] [%] | Percent Effect (Homo sapiens) [%] | Percent Effect [6] [%] | Percent Effect [7] [%] | Percent Effect [8] [%]
Cc1occc1C(=O)NCc1ccc(N2CCCC(C(N)=O)C2)cc1 (stereo not given) | -2.46 | 8 | -3.46 | -3.61 | 10.6 | 13 | 16.5 | 2.63 | 7.69 | -9.94
COc1ccc(C2CC(=O)Nc3c2nc2n3CCCC2)cc1O (stereo not given) | -3.09 | 2.7 | 6.46 | -2.04 | 7.34 | 22.6 | 23.4 | 1.6 | 14.6 | -3.18
O=C(NCCCN1CCc2ccccc2C1)c1cccnc1O | -1.75 | 10.7 | 3.3 | -0.803 | 2.22 | 2.8 | 4.99 | 2.63 | 10.3 | -11.3
Cc1cc(CN(C)C(=O)NCC(C)N2CCc3ccccc32)no1 (stereo not given) | -2.85 | -2.6 | 14.4 | 1.31 | -2.25 | -2.46 | -9.63 | 7.84 | 7.06 | 4.85
Cc1oncc1C(=O)NCc1cc(=O)n2c(n1)CN(C)CCC2 | -1.85 | 6.49 | -2.27 | -8.28 | 4.86 | 24.6 | 12.2 | 2.63 | 12.8 | -1.21
Cc1ccc(Cl)cc1N1CCC(CNC(=O)CCn2ccnc2)C1 (stereo not given) | -4.06 | 5.13 | -8.73 | 10.8 | 2.05 | 12.2 | 9.72 | 12.9 | 22.9 | -4.33
Cc1ncccc1O[C@H]1CCN(C(=O)Cc2cccs2)CC[C@@H]1O | -5.37 | 17.3 | 6.84 | 1.18 | -0.443 | 10.8 | 7.57 | 6.35 | 15 | -22.2
Cc1csc(N2CCCN(C(=O)c3cnns3)CC2)n1 | -2.47 | -2.67 | -0.659 | -0.803 | -1.33 | -0.255 | -0.448 | 0.526 | 0 | 4.48
CCOC1COC2(CCN(Cc3ccc4c(c3)OCO4)CC2)C1 (stereo not given) | -2.81 | 19.5 | 5.28 | -1.13 | 3.65 | 5.06 | 17.9 | 8.7 | 12.5 | -4.64
CC(C)N1CCN(C(=O)Nc2cnn(CC(N)=O)c2)CC1 | -3.33 | 17.9 | -17.7 | 9.67 | 0 | 11.7 | 5.26 | -3.35 | 22.9 | -6.52
COc1cccc2c1OCC(C(=O)NC1CCN(S(C)(=O)=O)CC1)C2 (stereo not given) | -2.9 | 16.2 | 3.48 | 3.59 | 12.2 | 18.7 | 16.9 | 5.85 | 17.1 | 93.6
